What all share (test): NCI-60 one-dose screen, 48 h (100 = growth as untreated, 0 = no growth, -100 = all killed)
Conditions in all cases: 10 µM unless noted

The test system of assay [1] is HCT-15 colon.
In assay [2] the test system is HT29 colon.
Assay [3] deals with SNB-75 CNS.
For assay [4], the system named is SNB-19 CNS.
In assay [5] the test system is U251 CNS.
The subject of assay [6] is PC-3 prostate.
Assay [7] deals with UACC-62 melanoma.
Assay [8] relates to LOX IMVI melanoma.
The subject of assay [9] is SK-MEL-28 melanoma.
Assay [10] concerns SK-MEL-5 melanoma.

Each structure is given as a SMILES string. This is part of a sample that, as a whole, favours compounds with a hit. Of some 83,000 tested, about 20% had one in any assay.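 Activity criterion: percent growth below 10, measured after cells in 96-well plates were exposed to a single compound concentration for 48 hours.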 A number with no mark means an inactive call. The source made the active and inactive calls.

Consider `CCCCCCCCNc1cccc2c1C(=O)c1ccccc1C2=O`, for which the growth was 107% in assay [1]; 89.7% in assay [2]; 98.3% in assay [3]; 96.4% in assay [4]; 110% in assay [5]; 104% in [6]. Further, the growth in [7] is 96%; in [8], 105%; in [9], 114%.

As to `CCCNc1nc(N(C)O)nc(N(C)O)n1`, the growth in assay [1] is 26.5%; in assay [2], 40.7%; in assay [3], 77.3%; in assay [4] it was 38.3%; in assay [5] it was 27.8%; in assay [6], 51.9%. Moreover, the growth was 31.5% in assay [7], 22.9% in assay [8] and 41.4% in [9].

In the case of `N=C(N)N=Nc1ccc(O)cc1`, the growth was 45.9% [100 µM] in [1]; 31.9% [100 µM] in assay [2]; 56.3% [100 µM] in [3]; 56.8% [100 µM] in assay [4]; 40.5% [100 µM] in [5]; 38.1% [100 µM] in assay [6]. Further, the growth in assay [10] is 85.9% [100 µM]; in assay [9] it was 104% [100 µM].

Take `COc1ccc(-c2n[nH]nc2-c2cc3ccccc3s2)cc1O`: the growth in assay [1] is 20%; in assay [2] it was 29.9%; in [3] it was 35.5%; in assay [4], 27.6%; in assay [5], 15.8%; in assay [6] it was 16%. In addition, the figures for the growth in assay [7], in assay [8] and in assay [9] were 33.7%, 20.6% and 38.4%, respectively.

As for `Cc1cccc(C)c1NCc1nc(-c2ccccc2)n[nH]1`, the growth was 101% in [1]; 103% in assay [2]; 89.7% in assay [3]; 94.7% in assay [4]; 101% in assay [5]; 100% in [6]. The results for the growth in assay [8] and in assay [9] were 97.9% and 96.8%, respectively.

Regarding `COC(=O)c1cc(=O)nc(N/N=C/c2ccc(C)cc2)s1`, the growth in [1] was 86.2%; in assay [2] it was 104%; in assay [3], 91.7%; in assay [4], 109%; in assay [5], 107%; in [6] it was 91.2%. For the same molecule, the growth in assay [7] was 115%; in assay [8] it was 109%; in assay [9], 104%.

With `C#CCn1c2c(c3ccccc31)C[C@]1(C)[C@H]3CC[C@@H]4[C@@H]5C(=CCC[C@H]5C(=C)C)CC[C@@]4(C)[C@]3(C)CC[C@H]1C2(C)C`, the growth is 104% in [1]; 104% in [2]; 90.3% in [3]; 100% in assay [4]; 106% in assay [5]; 97.3% in [6]. For the same molecule, the growth in [7] is 95.2%; in [9] it was 106%.

For the molecule `Cn1c2ccccc2c2c3c(c4c5cccnc5[nH]c4c21)C(=O)N(O)C3=O`, the growth in assay [1] is 67.4%; in [2], 28.9%; in [3], 61%; in assay [4], 38.1%; in [5] it was 21%; in assay [6] it was 42.4%. Besides, in assay [8], the growth is 2.63% (active).

For the molecule `COc1ccc(-c2cc(/C=C/C(=O)c3ccc(OC)c(OC)c3)[nH]n2)cc1`, the growth is 12.5% in assay [1]; 1.11% (active) in [2]; 9.56% (active) in assay [3]; 27% in [4]; 4.42% (active) in assay [5]; 4.36% (active) in assay [6]. For the same molecule, the growth in assay [7] is 37.3%; in assay [9], 53.9%.

As for `Cc1cc(N(CCCNc2ccnc3cc(Cl)ccc23)Cc2ccco2)nc(Cl)n1`, the growth was 48.5% in assay [1]; 22.1% in assay [2]; 66% in [3]; 75.1% in assay [4]; 60.7% in assay [5]; 49% in assay [6]. Moreover, the growth in assay [8] was 42.2%; in assay [9], 77.7%.

With `Cn1c2c(Cl)c(Cl)ccc2c2c(C#N)c[nH]c(=O)c21`, the growth in [1] is 99%; in assay [2], 99.5%; in assay [3], 91.9%; in [4], 97.3%; in [5], 101%; in assay [6] it was 74.3%. In addition, the growth in [7] is 93.4%; in [8], 91.9%; in [9], 114%.

With `Clc1cc(Cl)cc(Nc2ccc3c(OCCCN4CCOCC4)cccc3n2)c1`, the growth in assay [1] was -46.4% (active); in [2] it was -64.5% (active); in [3] it was 54.9%; in [4] it was 31.7%; in [5] it was 29.1%; in assay [6], 42%. In addition, the results for the growth in assay [8] and in [9] were -85.4% (active) and 65.6%, respectively.

As to `CCSc1sc(-c2ccc(C)cc2)nc1[P+](c1ccccc1)(c1ccccc1)c1ccccc1`, the growth in assay [1] is 1.86% (active); in [2], 2.52% (active); in assay [3] it was -8.6% (active); in [4], 8.14% (active); in assay [5], 9.48% (active); in assay [6] it was -11.5% (active). Further, the growth in assay [7] is -42.5% (active); in [9] it was 15.2%.

As to `COC(=O)C(Cc1ccccc1)n1cc(COc2nc(Cl)nc(Nc3ccc(Cl)cc3)n2)nn1` (centres undefined), the growth was 91% in assay [1]; 95.5% in [2]; 104% in assay [3]; 98.2% in [4]; 94.1% in assay [5]; 101% in assay [6]. For the same molecule, the growth in [7] is 93.1%; in [9], 107%.

As to `COc1ccc2c(c1)c(-c1nc(-c3cn(C)c4ncccc34)cs1)cn2CCN`, the growth in assay [1] is 58.5%; in assay [2], 74.5%; in assay [3], 78.2%; in assay [4], 80.7%; in [5], 84.8%; in [6] it was 70.2%. Moreover, the growth in assay [8] was 68.1%; in assay [9], 99%.

Source of the values: PubChem BioAssay (NCI).
